In PubChem BioAssay AID1159580 (chemical genetic matrix, 2015):
Values joined by “and” are separate entries in the source; they are usually repeats but may differ in a detail not shown here. Equal entries are not always repeated. The whole screen tested about 5,500 compounds, of which about 2,000 (36%) were called active. About 18% were inconclusive and are not listed. Cut-off read from the data, not from the text of the source: active = normalized growth mostly below about 0.91 (no sharp cut-off); inconclusive = no clear call, values can overlap the other calls; inactive = mostly above about 0.92. This is one part of the list.

Test: chemical genetic growth profiling, strain panel (AID 1159580);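 note: tested at 20 µM; growth read once vehicle control cultures reached saturation at 30 °C; 1 = growth at the plate median or of vehicle wells; lower values mean less growth of the strain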
Settings: S. cerevisiae deletion strains, growth OD

Measured: normalized growth

Nc1ccc(S(=O)(=O)Nc2nccs2)cc1
inactive: locus YAL013W, strain DEP1, hits give low values 1.01 | locus YAL021C, strain ccr4, hits give low values 1.02 | locus YAL026C, strain drs2, hits give low values 1.01 | locus YAL030W, strain snc1, hits give low values 1.02 | locus YBL061C, strain skt5, hits give low values 1.01 | locus YBR009C, strain hhf1, hits give low values 1 | locus YBR021W, strain FUR4, hits give low values 1 | locus YBR023C, strain chs3, hits give low values 1.03 | locus YBR171W, strain sec66, hits give low values 1.03 | locus YBR229C, strain ROT2, hits give low values 1 | locus YBR231C, strain swc5, hits give low values 1.04 | locus YBR279W, strain paf1, hits give low values 1.01 | locus YCL011C, strain gbp2, hits give low values 1.01 | locus YCL016C, strain dcc1, hits give low values 1 | locus YCL029C, strain bik1, hits give low values 0.998 | locus YCL069W, strain vba3, hits give low values 1.01 | locus YCR088W, strain abp1, hits give low values 1.01 | locus YDL005C, strain med2, hits give low values 1.01 | locus YDL035C, strain GPR1, hits give low values 1.04 | locus YDL040C, strain nat1, hits give low values 1.02 | locus YDL074C, strain BRE1, hits give low values 1.01 | locus YDL101C, strain DUN1, hits give low values 1 | locus YDL134C, strain PPH21, hits give low values 1.01 | locus YDL185W, strain tfp1, hits give low values 1.01 | locus YDL192W, strain arf1, hits give low values 1.01 | locus YDR001C, strain nth1, hits give low values 1.02 | locus YDR069C, strain doa4, hits give low values 1.02 | locus YDR101C, strain arx1, hits give low values 1 | locus YDR137W, strain rgp1, hits give low values 1.02 | locus YDR150W, strain NUM1, hits give low values 1.01 | locus YDR159W, strain sac3, hits give low values 1.02 | locus YDR162C, strain NBP2, hits give low values 1.02 | locus YDR195W, strain ref2 1.01 | locus YDR297W, strain sur2, hits give low values 1.02 | locus YDR318W, strain mcm21, hits give low values 0.985 | locus YDR334W, strain swr1, hits give low values 1.01 | locus YDR335W, strain msn5, hits give low values 1.02 | locus YDR388W, hits give low values 0.995 | locus YDR392W, strain spt3, hits give low values 0.954 | locus YDR502C, strain sam2, hits give low values 1.01 | locus YEL003W, strain gim4, hits give low values 1.02 | locus YEL037C, strain rad23, hits give low values 1.01 | locus YEL061C, strain CIN8 (second series), hits give low values 1.01 | locus YEL061C, strain CIN8, hits give low values 1 | locus YER015W, strain faa2, hits give low values 1.04 | locus YER016W, strain bim1, hits give low values 0.997 | locus YER110C, hits give low values 0.995 | locus YER111C, strain swi4, hits give low values 1.01 | locus YER155C, strain BEM2 (second series), hits give low values 1.01 | locus YER155C, strain BEM2, hits give low values 0.996 | locus YER167W, strain BCK2, hits give low values 1.03 | locus YFR010W, strain ubp6, hits give low values 1.02 | locus YGL078C, strain dbp3, hits give low values 1.01 | locus YGL086W, strain mad1, hits give low values 1.02 | locus YGL167C, strain pmr1, hits give low values 1.02 | locus YGL173C, strain kem1, hits give low values 1.02 | locus YGL227W, strain vid30, hits give low values 1.02 | locus YGL240W, strain doc1, hits give low values 1.02 | locus YGL248W, strain PDE1, hits give low values 1.02 | locus YGL253W, strain hxk2, hits give low values 1.02 | locus YGR078C, strain PAC10, hits give low values 1 | locus YGR135W, strain pre9, hits give low values 1.01 | locus YGR229C, strain SMI1, hits give low values 1.01 | locus YGR252W, strain gcn5, hits give low values 1.06 | locus YHR013C, strain ard1, hits give low values 1 | locus YHR027C, strain rpn1, hits give low values 1.02 | locus YHR030C, strain SLT2, hits give low values 1.01 and 0.999 | locus YHR079C, strain IRE1 (second series), hits give low values 0.995 | locus YHR079C, strain IRE1, hits give low values 1.03 | locus YHR094C, strain hxt1, hits give low values 0.99 | locus YHR129C, strain ARP1, hits give low values 1 | locus YHR142W, strain chs7, hits give low values 1.01 | locus YHR200W, strain rpn10, hits give low values 1 | locus YIL066C, strain RNR3, hits give low values 1.02 | locus YIL073C, strain SPO22, hits give low values 1 | locus YIL125W, strain kgd1, hits give low values 1.01 | locus YIR030C, strain dcg1, hits give low values 0.995 | locus YJL092W, strain hpr5, hits give low values 1.01 | locus YJL095W, strain BCK1 (second series), hits give low values 1.02 | locus YJL095W, strain BCK1, hits give low values 1 | locus YJL115W, strain asf1, hits give low values 1.02 | locus YJL129C, strain trk1, hits give low values 1.02 | locus YJL134W, strain LCB3, hits give low values 1.01 | locus YJL154C, strain vps35, hits give low values 1.01 | locus YJL164C, strain tpk1, hits give low values 0.996 | locus YJL166W, strain qcr8, hits give low values 1.03 | locus YJL168C, strain set2, hits give low values 0.992 | locus YJL187C, strain SWE1 (second series), hits give low values 1.01 | locus YJL187C, strain SWE1, hits give low values 1.02 | locus YJR043C, strain POL32, hits give low values 1 | locus YJR066W, strain TOR1, hits give low values 0.939
